Results: PubChem BioAssay (NCI)
The panel holds about 83,000 compounds, 20% with a hit somewhere; the sample as a whole holds those more often.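 The test compound was applied at a single concentration to cells in 96-well plates for 48 hours, and percent growth was recorded.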 Activity calls are given as the source filed them. Rule for the calls: active = growth percent below 10; inactive = the rest.

The compounds below were run on HL-60(TB) leukemia (assay: NCI-60 one-dose screen, 48 h (100 = growth as untreated, 0 = no growth, -100 = all killed)). Conditions: 10 µM unless noted.

**Q.** For `CC(=O)OC1CC2CCC1(C)C2(C)C` (configuration not stated), which growth is on record?
**A.** 103% (inactive)

**Q.** For `N=C(N)c1ccc(-c2ccc(-c3ccc4ccccc4c3)s2)cc1`, which growth is on record?
**A.** 86.7% (inactive)

**Q.** With `NS(=O)(=O)c1ccc(C(=O)NN2C(=O)c3c(Br)c(Br)c(Br)c(Br)c3C2=O)cc1` as the compound, how does the growth read?
**A.** 103% (inactive)

**Q.** How did the growth turn out when `CCOC(=O)c1cc(C(=O)c2cc(OC)cc(OC)c2)n2ncc3ccccc3c12` was run?
**A.** -8.3% (active)

**Q.** For `CCCN1CN2C(=O)N3CN(CCC)CN4C(=S)N(C1)C2C34` (configuration not stated), which growth is on record?
**A.** 95% (inactive)

**Q.** `CC1CN(C2CCCCC2)C(=S)N(c2ccccc2)C1=O` (configuration not stated) was tested. Which growth did it give?
**A.** 85% (inactive)

**Q.** For `C1CCN(c2nc(N3CCCCC3)nc(N3CCOCC3)n2)CC1`, which growth is on record?
**A.** 112% (inactive)

**Q.** Which growth does the source give for `NC1=NC(c2cccc(Br)c2)c2sc3ccc(Cl)cc3c2N1` (configuration not stated) here?
**A.** 102% (inactive)

**Q.** For `CN(C)c1ccc(/C=C2\C=C(c3ccccc3)N(CCc3ccccc3)C2=O)cc1`, which growth is on record?
**A.** 74.5% (inactive)

**Q.** With `O=S(=O)(NCCCNc1nccc(-n2ccc3cccnc32)n1)c1cccc(C(F)(F)F)c1` as the compound, how does the growth read?
**A.** 109% (inactive)

**Q.** `COc1ccc(/C(=C\c2cc(OC)c(OC)c(OC)c2)C(=O)Nc2nc3ccc(Cl)cc3s2)cc1` was tested. Which growth did it give?
**A.** 81.4% (inactive)

**Q.** For `Cc1n(Cc2ccc3ccccc3c2)c2ccccc2[n+]1Cc1ccc2ccccc2c1`, which growth is on record?
**A.** -60.3% (active)

**Q.** `O=C1c2cccc3cccc(c23)C(=O)N1CCCCN1CCN(CCCCOc2ccc(-c3nc4ccc(N5CCOCC5)cc4[nH]3)cc2)CC1` was tested. Which growth did it give?
**A.** 92.6% (inactive)

**Q.** How did the growth turn out when `COc1cccc(/C=C2\SC(=Nc3ccc(NC(C)=O)cc3)NC2=O)c1OC` was run?
**A.** 101% (inactive)

**Q.** `COc1ccc(/C=C2\Oc3cc(OCCCCCN4CCCCC4)ccc3C2=O)cc1OC` was tested. Which growth did it give?
**A.** 97.8% (inactive)

**Q.** How did the growth turn out when `CCc1cc2n(n1)-c1ncc(C(=O)OC)cc1Oc1ccccc1-2` was run?
**A.** 105% (inactive)

**Q.** `CCOC(=O)c1ccc(NC(=O)NC2=NCCS2)cc1` was tested. Which growth did it give?
**A.** 13.5% (inactive)

**Q.** `Clc1ccc(Nc2nccc(Nc3ccc4[nH]ncc4c3)n2)cc1` was tested. Which growth did it give?
**A.** 51.5% (inactive)

**Q.** Which growth does the source give for `COc1ccc(OC)c(-c2c(C#N)c(-c3ccco3)nc3c2c(-c2ccccc2)nn3-c2ccccc2)c1` here?
**A.** 105% (inactive)

**Q.** Which growth does the source give for `O=C1/C(=C\c2coc3ccccc3c2=O)c2ccccc2N1c1c(Cl)cccc1Cl` here?
**A.** 33.8% (inactive)

**Q.** For `COc1ccc(-c2[nH]c3ccccc3c2C=C(C#N)C#N)cc1`, which growth is on record?
**A.** -48.9% (active)

**Q.** Which growth does the source give for `CC(C)(C)c1cc(Br)cc(C(C)(C)C)c1O` here?
**A.** 94.1% (inactive)

**Q.** For `CCCCC1COc2cccc3c2N1C=C/C3=C\C(=O)N(C)c1cccc(Cl)c1` (configuration not stated), which growth is on record?
**A.** 98.7% (inactive)

**Q.** Which growth does the source give for `C=C(C)[C@@H]1CC[C@]2(N=C=O)CC[C@]3(C)[C@H](CC[C@@H]4[C@@]5(C)Cc6c([nH]c7ccccc67)C(C)(C)[C@@H]5CC[C@]43C)[C@@H]12` here?
**A.** 46.2% (inactive)

**Q.** How did the growth turn out when `COc1cc(C2CC(c3ccc(C)cc3)=NN2C=O)ccc1Oc1nc2c(c(=O)n(C)c(=O)n2C)n1C` (configuration not stated) was run?
**A.** 111% (inactive)

**Q.** Which growth does the source give for `COc1cc2oc(-c3cccc(C(=O)Nc4ccc(Cl)cc4)c3)cc(=O)c2c(O)c1OC` here?
**A.** 85.6% (inactive)

**Q.** For `Cn1c(=O)cc2c3c(c(NCCCO)ccc31)C(=O)c1ccccc1-2`, which growth is on record?
**A.** 50.8% (inactive)
